Assay outcomes deposited in PubChem BioAssay by several laboratories.
FadD28 binding: inhibitors of FadD28 bisubstrate probe binding, primary screen, biochemical, fluorescence polarization, single point; Mycobacterium tuberculosis FadD28 fatty-acid-AMP ligase; inhibition, % at 12.5 µM; actives 0.22% (n = 360,000); AID 588549, 2011; in the data active = inhibition above about 8.5%, passing the limit was not always enough
Rv3671c protease: Rv3671c serine protease inhibitors, primary screen, biochemical, fluorescence polarization, M. tuberculosis H37Rv; AID 2606, 2010; P9WHR9; actives 0.048% (n = 320,000); inhibition, % at 5.96 µM; in the data active = inhibition above about 38%;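 also: extracellular domain of Rv3671c used as enzyme; 0% = enzyme with DMSO and 100% = no enzyme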
Target sequence (P9WHR9 whole entry, looked up, the tested form may be a part): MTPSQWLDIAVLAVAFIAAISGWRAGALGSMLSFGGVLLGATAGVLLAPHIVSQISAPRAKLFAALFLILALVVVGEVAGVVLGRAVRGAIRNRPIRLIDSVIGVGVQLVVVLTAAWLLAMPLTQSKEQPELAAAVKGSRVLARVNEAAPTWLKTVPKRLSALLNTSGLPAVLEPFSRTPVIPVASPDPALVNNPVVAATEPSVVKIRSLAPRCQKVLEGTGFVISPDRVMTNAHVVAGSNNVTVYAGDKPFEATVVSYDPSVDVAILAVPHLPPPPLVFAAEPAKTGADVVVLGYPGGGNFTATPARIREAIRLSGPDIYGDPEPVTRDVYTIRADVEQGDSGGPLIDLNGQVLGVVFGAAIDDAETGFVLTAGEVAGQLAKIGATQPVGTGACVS
Vc quorum ag: inducers of Vibrio cholerae quorum light production without autoinducers, primary screen, BH1578 luxS cqsA deficient, single point. activation, % at 18.7 µM. actives 0.16% (n = 350,000). V. cholerae BH1578 lux reporter, luminescence, 6 h; in the data active = activation mostly above about 9.7%, no sharp cut-off
Mtb betalactam: beta-lactam sensitization of Mtb H37Rv, H37Rv; M. tuberculosis H37Rv growth with meropenem, percent inhibition; inhibition, % at 25 µM; actives 0.27% (n = 330,000); AID 434955, 2010; call rule not given here;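 also: growth measured after seven days incubation then overnight dye step; 0% = bacteria only wells and 100% = bacteria with antibiotic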
MazF activator: activators of E. coli MazEF toxin-antitoxin RNase, primary screen, biochemical, fluorescence, uHTS; FAM/BHQ RNA-DNA oligo cleavage fluorescence, 5 h; Endoribonuclease toxin MazF (Escherichia coli (strain K12)), P0AE70; actives 0.32% (n = 350,000); activation, % at 20 µM; in the data active = activation above about 50%
UGM FP inh: M. tuberculosis UGM enzyme inhibitors, primary screen, biochemical, fluorescence polarization, single point; actives 0.06% (n = 320,000); purified UGM, fluorescence polarization probe displacement; AID 504406, 2011; inhibition, % at 10 µM; in the data active = inhibition above about 10%, passing the limit was not always enough
An asterisk follows results filed as active. This is a sample that favours compounds with a hit; in the whole collection about 0.74% have one here.

Screening Cc1cccc(NC(=S)N/N=C/c2cccc([N+](=O)[O-])c2)c1 returned FadD28 binding -2, Rv3671c protease -12, Vc quorum ag inactive, Mtb betalactam -2, MazF activator 58* and UGM FP inh 0.
`O=C(N/N=C/c1c(O)ccc2ccccc12)c1cccc(C(F)(F)F)c1` gave FadD28 binding 0, Rv3671c protease -30, Vc quorum ag 0, Mtb betalactam 13, MazF activator 75* and UGM FP inh 1.
O=S1(=O)C=C[C@H](COCc2ccccc2)N1 was read as FadD28 binding -3.
CCCc1ccc(S(=O)(=O)N2CCN(C(C)C(=O)NCc3ccccc3)CC2)cc1 (stereo not given) was read as FadD28 binding -3, Vc quorum ag -1 and MazF activator 4.
COc1ccc(OCC(=O)N2CCN(C(=O)COc3ccc(Br)cc3)CC2)cc1 was read as FadD28 binding -4, Rv3671c protease -1, Mtb betalactam inconclusive, MazF activator -2 and UGM FP inh 1.
`CCOCCCNc1nc2c(C)cccn2c(=O)c1/C=C1\SC(=S)N(C(C)CC)C1=O` (stereo not given) gave FadD28 binding -9, Rv3671c protease -27, Vc quorum ag 0, Mtb betalactam 4, MazF activator 603* and UGM FP inh 7.
`COc1cc2c3nnc(-c4ccc(F)cc4)c-3cn(Cc3cccc(C)c3)c2cc1OC` gave FadD28 binding -3, Rv3671c protease -20, Mtb betalactam 4, MazF activator 250* and UGM FP inh 9.
`CCOc1ccc(NC(=O)c2ccc3c(c2)OCCO3)cc1S(=O)(=O)N(CC)CC` gave FadD28 binding -3, Rv3671c protease -4, Vc quorum ag 0, Mtb betalactam 1, MazF activator -5 and UGM FP inh 0.
For COc1ccc(-c2csc(Nc3ccc(S(=O)(=O)Nc4cc(C)on4)cc3)n2)cc1 the results were FadD28 binding 10*, Rv3671c protease 7, Vc quorum ag -2, Mtb betalactam 19, MazF activator -8 and UGM FP inh 4.
For CCSc1ncc(Cl)c(C(=O)Nc2sc3c(c2C(=O)NCc2cccnc2)CCCC3)n1 the results were FadD28 binding 2, Rv3671c protease 8, Vc quorum ag 1, Mtb betalactam -5, MazF activator 112* and UGM FP inh 0.
Cc1nn(C(C)C(=O)NC2CCC(C)CC2)c(=O)c2nn(-c3ccccc3)c(C)c12 (stereo not given) was read as FadD28 binding -2, Rv3671c protease -1, Vc quorum ag inactive, Mtb betalactam -1, MazF activator 10 and UGM FP inh 0.
For CCN1CCN(C(=S)c2ccc(OCC(=O)Nc3ccc(OC)cc3)cc2)CC1 the results were FadD28 binding 0, Rv3671c protease -5, Vc quorum ag 0, Mtb betalactam -8, MazF activator 58* and UGM FP inh 0.
Screening CCN(CCNc1ccc([N+](=O)[O-])c2cccnc12)S(=O)(=O)c1ccc(Cl)cc1 returned FadD28 binding -2, Rv3671c protease 1, Mtb betalactam 11, MazF activator 8 and UGM FP inh 1.
`O=[N+]([O-])c1ccccc1S(=O)(=O)Nc1ccc(S(=O)(=O)Nc2nccs2)cc1` gave FadD28 binding -1, Rv3671c protease 4, Vc quorum ag 0, Mtb betalactam 98, MazF activator -7 and UGM FP inh 0.
Screening CCN=C1Cn2c(nc3scc(-c4ccccc4)c3c2=O)CN1CC returned FadD28 binding -6, Rv3671c protease -9, Vc quorum ag 17*, Mtb betalactam -11, MazF activator 7 and UGM FP inh -2.
For Cc1cc(/C=C2\C(=O)NC(=O)N(c3ccc(Cl)cc3)C2=O)c(C)n1C the results were FadD28 binding 0, Rv3671c protease 1, Vc quorum ag 2, Mtb betalactam 22, MazF activator 35 and UGM FP inh -2.
COc1cccc2c1C(=O)c1c(O)c3c(c(O)c1C2=O)CC(O)(C(C)=NO)CC3OC1CC(N)C(O)C(C)O1 (stereo not given) was read as FadD28 binding 63*, Vc quorum ag 6 and MazF activator inactive.
O=C(O)Cn1ccnc1[N+](=O)[O-] was read as FadD28 binding -1, Vc quorum ag inactive and MazF activator -3.
